The source of these data is ChEMBL document CHEMBL3433997, “St. Jude Leishmania screening dataset” (2016).

Assay type in all cases: functional
Assay [1] deals with Solute carrier family 2, facilitated glucose transporter member 1 (Homo sapiens) (UniProt P11166). Put plainly: ST_JUDE_LEISH: Cytotoxicity at 2uM final concentration against transgenic Leishmania Mexicana promastigotes LmGLUT1 that are glucose transport deficient and complemented with the human glucose transporter GLUT1. Activity is measured by DNA content using SYBR green in vitro.
Solute carrier family 2, facilitated glucose transporter member 1 (Homo sapiens), sequence (P11166 whole entry): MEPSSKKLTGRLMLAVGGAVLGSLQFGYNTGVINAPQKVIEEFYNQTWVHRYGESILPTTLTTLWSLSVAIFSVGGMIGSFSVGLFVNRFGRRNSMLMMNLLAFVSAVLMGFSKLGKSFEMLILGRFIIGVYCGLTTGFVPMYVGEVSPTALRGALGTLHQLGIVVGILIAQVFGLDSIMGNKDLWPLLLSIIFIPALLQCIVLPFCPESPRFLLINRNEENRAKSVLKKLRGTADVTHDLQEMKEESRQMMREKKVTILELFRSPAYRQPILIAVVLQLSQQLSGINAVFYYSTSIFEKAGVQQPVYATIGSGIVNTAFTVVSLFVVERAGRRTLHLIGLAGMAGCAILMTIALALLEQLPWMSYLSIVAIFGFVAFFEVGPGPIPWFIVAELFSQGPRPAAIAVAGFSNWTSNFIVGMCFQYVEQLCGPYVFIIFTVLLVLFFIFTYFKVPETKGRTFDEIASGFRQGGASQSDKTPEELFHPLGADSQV

Assay [2] concerns the target Hexose transporter 1 (Plasmodium falciparum) (UniProt O97467). Put plainly: ST_JUDE_LEISH: Cytotoxicity at 2uM final concentration against transgenic Leishmania Mexicana promastigotes LmPfHT that are glucose transport deficient and complemented with the Plasmodium falciparum hexose transporter. Activity is measured by DNA content using SYBR green in vitro.
In assay [3] the target is Glucose transporter (Leishmania mexicana) (UniProt O61059). Kind of assay: ST_JUDE_LEISH: Cytotoxicity at 2uM final concentration against transgenic Leishmania Mexicana promastigotes LmGT2 that are glucose transport deficient and complemented with the L. Mexicana glucose transporter 2. Activity is measured by DNA content using SYBR green in vitro.

SMILES strings stand for the structures.

`CC(=O)c1cccc(Nc2nc3ccc(OCc4cc(Cl)cc(Cl)c4)c(C#N)c3[nH]2)c1`: the inhibition in assay [1] worked out at 3.61%; in assay [2], 2.38%; in assay [3], 2.87%.
On to `CCOC(=O)c1c(CNc2ccncc2)n(C)c2cc(Br)c(OC(C)=O)cc12`, for which the inhibition in assay [1] was -0.11%; in assay [2], 2.99%; in assay [3], 1.88%.
Turning to `N#Cc1ccc2c(c1)CCN(CCC1CCC(NC(=O)c3ccc(-c4ccccc4)s3)CC1)CC2` (configuration not stated), the values for the inhibition in assay [1], in assay [2] and in assay [3] were 4.75%, 3.75% and 2.43%, respectively.
Take `CS(=O)(=O)Cc1ccc(Nc2ncc(Cl)c(Nc3cccnc3C(N)=O)n2)cc1`: the inhibition in assay [1] was 28.2%; in assay [2] it was 32.1%; in assay [3], 23%.
Take `Cc1cc(-c2nc3cc(C(=N)N)ccc3[nH]2)c(C)cc1-c1nc2cc(C(=N)N)ccc2[nH]1`: the inhibition in assay [1] was determined as 4.57%; in assay [2], 3.95%; in assay [3] it was 0.94%.
Regarding `COc1ccc(CCNCCCCCCNCCc2ccc(Cl)cc2)c(Cl)c1OC`, the inhibition in assay [1] was 73.4%; in assay [2], 16.7%; in assay [3] it was 102%.
In the case of `CC(=O)c1c(Cc2cccc(C(F)(F)F)c2)c[nH]c1C`, the inhibition in assay [1] was 5.85%; in assay [2] it was 3.6%; in assay [3], -0.87%.
Consider `O=C(Nc1cccc(Cl)c1Cl)N1CCc2cc3nccc(N4CCN5CCC[C@H]5C4)c3cc21`, for which the inhibition in assay [1] is -0.2%; in assay [2], 1.06%; in assay [3] it was 3.39%.
Taken in the same sequence, the figures for `N#Cc1ccc(/C=C/C(=O)NCCCCCN2CCCN(C(=O)Nc3ccc(Cl)c(C(F)(F)F)c3)CC2)cc1` were 1.18%, 1.14% and 1.57%.
In the case of `CCOCCCNc1sc(S(=O)(=O)c2ccccc2)nc1S(=O)(=O)c1ccc(C)cc1`, the results for the inhibition in assay [1], in assay [2] and in assay [3] were 8.93%, 8.79% and 9.56%, respectively.
Taken in the same sequence, the figures for `CC(C)CN(c1nc(C(=O)NNC(=O)[C@H](CC2CC2)NC(=O)c2cc3cc(OCCN(C)C)ccc3o2)cs1)C1CC1` were 6.19%, 6.53% and 7.9%.
Taken in the same sequence, the figures for `c1cc2c3c(cccc3c1)NC(CCCCCCCCC1=Nc3cccc4cccc(c34)N1)=N2` were 2.66%, 1.67% and 2.28%.
As to `C=CCOc1ccc(-c2c(C)[nH]c(C)c(Br)c2=O)cc1`, the inhibition in assay [1] is 2.12%; in assay [2], 2.01%; in assay [3], -0.17%.
For the molecule `O=c1[nH]c2c(cc1CNC1CCCCC1)c(-c1cccc(F)c1)nn2-c1ccccc1`, the values for the inhibition in assay [1], in assay [2] and in assay [3] were 1.69%, 0.38% and -3.71%, respectively.
